# This is a sample that favours compounds with a hit; in the whole collection about 3.4% have one here.
# MITF primary: blocks human microphthalmia-associated transcription factor. AlphaScreen MITF homodimerization, bead proximity signal. inhibition, % at 2.6 µM. 650,000 tested, 0.91% active; in the data active means inhibition above about 50%
# FBW7 activator: human FBW7 E3 ligase activation, primary screen; AlphaScreen FBW7–phospho-cyclin E peptide binding, activator screen; normalized activity (activation), % at 26.1 µM; 650,000 tested, 0.13% active; in the data active means normalized activity above about 1.9%;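 further: purified mutant Fbw7 with reduced substrate affinity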
# TEAD-YAP block: TEAD-YAP interaction inhibition | HEK-TIYL cells, TEAD-Gal4/YAP UAS-luciferase luminescence | inhibition, % at 9.12 µM | 640,000 tested, 1.4% active | AID 1259422; in the data active means inhibition above about 32%
# GPR151 activ: activators of human GPR151; 650,000 tested, 1% active; Q8TDV0; PathHunter beta-arrestin GPR151 cells, luminescence; AID 1508602; activation, % at 11.2 µM; in the data active means activation above about 4.9%
# Target sequence (Q8TDV0 whole entry, looked up): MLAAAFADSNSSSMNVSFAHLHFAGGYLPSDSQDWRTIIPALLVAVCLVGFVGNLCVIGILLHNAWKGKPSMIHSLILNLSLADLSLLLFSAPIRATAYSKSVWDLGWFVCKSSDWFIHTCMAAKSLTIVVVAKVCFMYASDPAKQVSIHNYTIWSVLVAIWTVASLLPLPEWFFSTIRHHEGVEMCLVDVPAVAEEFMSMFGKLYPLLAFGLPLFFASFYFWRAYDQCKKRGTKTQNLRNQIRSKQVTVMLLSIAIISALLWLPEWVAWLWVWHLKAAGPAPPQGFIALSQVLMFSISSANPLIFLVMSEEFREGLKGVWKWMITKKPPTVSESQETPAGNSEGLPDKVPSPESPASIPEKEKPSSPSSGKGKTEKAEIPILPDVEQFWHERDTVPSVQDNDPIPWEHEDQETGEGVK
# Hits are given with their value; . = inactive.
SMILES,MITF primary,FBW7 activator,TEAD-YAP block,GPR151 activ
O=C(Nc1ccc(Br)cc1)c1ccc(F)c(S(=O)(=O)N2CCCc3ccccc32)c1,.,.,46.2,.
CCOC(=O)c1ccc(S(=O)(=O)NCCc2ccncc2)cc1,.,.,.,.
CCN1CCN(c2nc(C)c([N+](=O)[O-])c(Nc3ccc(C)cc3)n2)CC1,.,.,.,.
COc1cc(Nc2nc3ccc(C)cc3n3cnnc23)cc(OC)c1,.,.,.,.
O=C1NC(=O)N(c2ccc(Br)cc2)C(=O)/C1=C/c1ccc(C(=O)O)cc1,.,.,.,.
COc1ccc(N2CCN(CC(O)COCCOc3cccc(OC)c3)CC2)cc1 (configuration not stated),.,.,.,.
Cc1sc(NC(=O)CN(Cc2ccc(F)cc2)C(=O)c2ccccc2)c(C(N)=O)c1C,.,.,.,.
CCCOCCOC(=O)c1[nH]c2c(c1C)C(=O)CC(c1cc(OC)ccc1OC)C2 (configuration not stated),.,.,47,.
Cc1csc(NC(=O)CSc2nnc(-c3ccccc3O)n2-c2ccccc2)n1,.,.,57,.
Cc1ccc(-n2nc3ccc(N)cc3n2)cc1Cl,.,.,.,.
CC(C)[C@@H](CO)Nc1ccc2ncc(-c3ccsc3)n2n1,.,.,32.5,.
CC(C)=C1C2CCC1C(C(=O)Nc1cc(F)ccc1F)C2C(=O)O (configuration not stated),.,.,.,.
COc1ccc(-n2nc(C(=O)Nc3cccnc3)c3c4ccccc4n(C)c3c2=O)cc1,.,.,.,.
Cc1ccnc(NC(c2ccncc2)c2ccc3ccc(C)nc3c2O)c1 (configuration not stated),.,.,39,.
CCOC(=O)N1CCc2c(sc(N)c2C(=O)Nc2ccccc2OCC)C1,.,.,32,.
C=CCNc1cc(N2CCN(C(=O)c3ccc(F)cc3)CC2)ccc1[N+](=O)[O-],.,.,.,.
c1ccc(CNc2nc(Nc3ccc4ncccc4c3)nc3c2ncn3-c2ccccc2)cc1,.,.,.,.
CCOc1ccc(NC2SC(=O)N(c3cccc(C)c3)C2=O)cc1 (configuration not stated),.,.,.,.
COc1cccc(-c2nc(C3CCCN3C(=O)CC(C)CC(=O)O)n3ccccc23)c1 (configuration not stated),.,.,.,.
CC(C)CC(=O)Nc1ccccc1-c1nnn(CC(=O)NCCc2ccc(F)cc2)n1,.,.,.,.
CC(C)(C)/C(=C\c1nc2ccccc2[nH]c1=O)NN,.,.,81,.
O=C(NN1C(=O)C2C3C=CC(C3)C2C1=O)c1ccncc1 (configuration not stated),.,.,.,.
c1cnc2ccc(Nc3nccc(Nc4ccc(N5CCOCC5)cc4)n3)cc2c1,.,.,82,.
O=C(Nc1ccc2c(c1)CN(C(=O)C#Cc1ccccc1)CC2)C1CCCO1 (configuration not stated),.,.,61,.
c1cc(-n2cnc(N3CCOCC3)n2)ccc1Nc1ncc2ccc(-c3cn[nH]c3)cc2n1,.,.,95.7,.
SMILES,MITF primary,FBW7 activator,TEAD-YAP block,GPR151 activ
COc1cc(OC)c(NC(=O)CNC(=O)Cn2cnc3ccccc3c2=O)cc1Cl,.,.,.,.
Cc1ccc(C)n1-c1ccc(C(=O)O)c(Cl)c1,81,.,.,.
Fc1ccc(CN2CCOc3ccc(-c4ccncc4)cc32)cc1,.,.,43,.
O=C(Nc1cc(Cl)ccc1Cl)c1cc(Br)cc(Br)c1O,.,.,34,.
NC(=O)c1cc([N+](=O)[O-])ccc1N1CCOCC1,.,.,.,.
Cc1ccc2nc(/C(C#N)=C/c3ccccc3OC(=O)c3ccccc3)[nH]c2c1,.,.,52,.
COc1ccc(CNc2ccc3ncc(-c4cccc(CO)c4)n3n2)cc1,.,.,33,.
CC1(C)C2CCC1(CS(=O)(=O)NC1CCN(Cc3ccccc3)CC1)C(=O)C2 (configuration not stated),.,.,.,.
O=C(CCl)N(c1ccccc1)c1ccccc1,.,.,66,.
CC(=O)NCCNC(=O)c1ccc(Cl)c([N+](=O)[O-])c1,.,.,.,.
CCOC(=O)c1c(NC(=O)/C=C\C(=O)O)sc2c1CCC(CC)C2 (configuration not stated),.,.,43,.

# High-throughput results as filed in PubChem.
